# Laboratory results reported in PubChem BioAssay (NCI).
# About 83,000 compounds went through this panel and 20% of them were active in at least one assay; those are over-represented in the sample as a whole.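 Interpretation: 100, growth as untreated; towards 0, rising growth inhibition; 0, no net growth; 0 to -100, cell death. Compounds scoring below 10 were considered active.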 Unmarked numbers belong to inactive results. Active and inactive are the calls of the source.
# Tested on: SK-MEL-28 melanoma
# Test: NCI-60 one-dose screen, 48 h (100 = growth as untreated, 0 = no growth, -100 = all killed)
# Details: 10 µM unless noted
# Experimental: Growth inhibition of the SK-MEL-28 human tumor cell line is measured as a screen for anti-cancer activity. Cells are grown in 96 well plates and exposed to the test compound for 48 hours. Compounds are tested at a single concentration, which is 10^-5 M for most compounds. The reported endpoint is percent growth (GI% or GIPRCNT), where numbers from 0 - 100% represent growth inhibition, and numbers from -100% - 0 represent cell death. For example, a value of 40 represents 60% growth inhibition. A value of 0 means no net growth occurred over the course of the experiment. A value of -40 indicates 40% of cells at the beginning of the experiment died by the end of the experiment. A value of -100 means all cells are dead at the end of the experiment.
# NCI-60 Human Tumor Cell Lines Screen was performed using the standard one-dose NCI protocol, which is described in more detail at https://dtp.cancer.gov/discovery_development/nci-60/default.htm.
# Compounds with GIPRCNT values below 10 were considered active. Activity score was based on GIPRCNT using the following formula: […]
# Score is 0 for GIPRCNT values of 100 or above, 50 for GIPRCNT values of 0, and 100 for GIPRCNT values of -100.
row,Structure (SMILES),growth
1,CC(C)OC(=O)[C@H](C)NP(=O)(Oc1ccccc1)C1CCCN(O)C1=O (stereo not given in full),52.2%
2,CC(C)=CCC[C@H](C(=O)O)[C@@H]1CC[C@]2(C)C3=C(CC[C@@]12C)[C@@]1(C)CC[C@H](O)C(C)(C)[C@@H]1CC3,103%
3,COc1ccc([As]=[As]c2ccc(OC)c(NCS(=O)(=O)O)c2)cc1NCS(=O)(=O)O (stereo not given),0.0807% (active)
4,Fc1ccc(N2COOC3(OOC2)C2CC4CC(C2)CC3C4)cc1,100%
5,C/C(Cc1ccc(Cl)cc1)=C(\c1ccc(OCCN2CCOCC2)cc1)c1ccc(OC(=O)Cc2ccccc2)cc1,99.7%
6,COc1cc(C=Nc2cccc(Br)c2)ccc1N(CCCl)CCCl,116%
7,CNC(=O)Oc1cccc(C(F)(F)F)c1,105%
8,N#CCCNc1ccccc1,99.8%
9,O=C(O)c1c(Cl)n(Cc2ccc(O)cc2)c2ccc(O)cc12,100%
10,ClCCN(CCCl)c1ccc(/C=N\N=C\c2ccc(N(CCCl)CCCl)cc2)cc1,61.3%
11,CN1CCC(c2c[nH]c3ccccc23)C1 (stereo not given),107%
12,O=[N+]([O-])c1ccc(OP(=O)(CCl)N(CCCl)CCCl)cc1 (stereo not given),106%
13,COc1ccc(/C=C\c2cc(OC)c(OC)c(OC)c2)cc1OCC(=O)Nc1nc2ccc(OC(F)(F)F)cc2s1,34.4%
14,Nc1ccc2c(c1)Cc1cc(Br)ccc1-2,116%
15,CC(C)(NC(=O)O[C@@H]1CN2CCC1CC2)c1csc(-c2ccc(F)cc2)n1,103%
16,CN1CC(=O)N(O)C1(C)c1cccnc1 (stereo not given),103%
17,COc1ccc(/C=C\c2cc(OC)c(OC)c(OC)c2)c(NS(=O)(=O)c2ccc(F)cc2)c1O,63.2%
18,CNC(=O)Oc1ccc(N(C)C)cc1C(C)C,101%
19,Oc1c(CCl)cc(Cl)cc1CCl,126%
20,CCn1nccc1NC(=O)C(=O)c1cn(Cc2ccc(F)cc2)c2cccc(OC)c12,107%

row,Structure (SMILES),growth
1,C#Cc1ccc2c(c1)C(c1ccccc1)=NCC(=O)N2C,59.1%
2,CC(C)=CCC/C(C)=C/C=N\N=C(/N)N[N+](=O)[O-],114%
3,CC[CH2][Sn]([Cl])([Cl])[CH2]CC,69.2%
4,C[N+]12CN3CN(CN(C3)C1)C2,106%
5,COc1cc(C=Nc2cc(Cl)cc(Cl)c2)ccc1N(CCCl)CCCl,104%
6,O=C1C2C(C(=O)[N]1[Hg][c]1ccccc1)C1(Cl)C(Cl)=C(Cl)C2(Cl)C1(Cl)Cl (stereo not given),-88.9% (active)
7,COC(=O)C12CC(NC(=O)c3csc([C@@H](C[C@H](C(C)C)N(C)C(=O)[C@@H](NC(=O)[C@H]4CCCCN4C)C(C)C)OC(C)=O)n3)(C1)C2,62.4%
8,CC(=O)O[C@H](C[C@H](C(C)C)N(C)C(=O)[C@@H](NC(=O)[C@H]1CCCCN1C)C(C)C)c1nc(C(=O)N[C@@H](Cc2ccccc2)C[C@H](C)C(=O)O)c(C)s1,62.7%
9,C[C@@H]1CCC2[C@@H](C)[C@H](OC(=O)CCC(=O)NCCNC(=O)Cc3cc(=O)oc4cc(N(C)C)ccc34)O[C@@H]3O[C@]4(C)CC[C@@H]1C23OO4 (stereo not given in full),57.5%
10,N#C[Se]CCN1C(=O)c2ccccc2C1=O,25.9%
11,C/C(=C\c1ccn(-c2ccc(N)c(F)c2)n1)[C@@H]1C[C@@H]2O[C@]2(C)CCC[C@H](C)[C@H](O)[C@@H](C)C(=O)C(C)(C)[C@@H](O)CC(=O)O1,58.3%
12,N#C[Se]Cc1cc(-c2ccccc2)n(-c2ccc(S(N)(=O)=O)cc2)n1,-58.8% (active)
13,CN1C(=O)N[C@H]2[C@@H]3NC(=O)c4ccc(Br)n4[C@@H]3C[C@]21O,-34.9% (active)
14,C[N+](C)(C)Cc1cc(Cl)ccc1O,102%
15,Nc1nnnc2nc[nH]c12,14.8%
16,Nc1ncnc2n[nH]nc12,87.6%
17,CC(=O)OC[C@]1(C)C=C2C(=O)[C@](C)(O)C3(CC3)C(C)=C2[C@H]1O,-56% (active)
18,CC[C@H](C)[C@@H]([C@@H](CC(=O)N1CCC[C@H]1[C@H](OC)[C@@H](C)C(=O)N[C@H](C)[C@@H](O)c1ccccc1)OC)N(C)C(=O)[C@@H](NC(=O)[C@@H](NC)C(C)C)C(C)C,63.5%
19,Nc1nc([Se])c2ncn(C3OC(CO)C(O)C3O)c2n1 (stereo not given),98.9%
20,CC1[C@H](C)OC(=O)CC(O)CC(O)CC(O)CCC(O)C(O)C[C@]2(O)CC(O)C(C(=O)O)C(CC(OC3O[C@H](C)[C@@H](O)[C@H](N)[C@@H]3O)/C=C/C=C/C=C/C=C/CC/C=C/C=C/[C@H](C)[C@H]1O)O2 (stereo not given in full),110%
